In all, about 98,000 compounds went through this assay and about 4,900 (5%) were called active. Cut-off read from the data, not from the text of the source: active = inhibition above about 30%; inactive = the rest. Only a selection was taken, and actives are over-represented in it overall.

The experiment can be described thus: growth inhibition of yeast control strain, primary screen, counter-screen for post-Golgi transport modulator project (AID 738). The following applies: efflux-deficient yeast background strain, growth absorbance A615, 16 h; at 10 µM; stronger effect = higher value. In general terms: Counterscreens check selectivity or assay interference.
For orientation: inhibition means the change of the read-out against control, counted positive when it falls. Regarding `NC(=O)c1nsc(C(=O)N(CC(=O)NCc2ccc(F)cc2)Cc2ccco2)c1N`, the inhibition was -18.4% (inactive). As to `Cc1cc(C)c2cc(CN(Cc3cccs3)Cc3nnnn3CC3CCCO3)c(=O)[nH]c2c1` (configuration not stated), the inhibition was 17% (inactive). As for `Cc1cc(C)c(NC(=O)CS(=O)CC(=O)Nc2cccnc2)c(C)c1` (configuration not stated), the inhibition is -5.42% (inactive). The result for `CC1=NN(C(=O)Cc2ccc(C)cc2)C(O)(c2cccnc2)C1` (configuration not stated) reads 4.82% (inactive).

For `COC(=O)Cc1cc(=O)n(-c2nc3ccccc3s2)[nH]1`, the inhibition was 11.8% (inactive). Under `CCCN(CCC)C(=O)C1c2ccccc2Oc2ccccc21` stands 31.5% (active); under `CC(=O)Oc1ccc2c(C)c(CC(C)O)c(=O)oc2c1` (configuration not stated), 9.1% (inactive).

`CCOC(=O)N1CCN(C(=O)c2cc3c(-c4ccc(Cl)cc4)nn(C)c3s2)CC1`: the inhibition is 22.3% (inactive). The result for `CCOC(=O)c1cnc(-c2ccccc2)nc1Oc1ccc(C)cc1` reads 4.35% (inactive).

Consider `COc1ccc(C(C(=O)NCc2ccccc2)N(Cc2cccs2)C(=O)c2cnccn2)cc1` (configuration not stated), for which the inhibition was 7.02% (inactive). `O=C(N/N=C/c1ccsc1)c1cc(O)cc(O)c1`: the inhibition is 1.53% (inactive). Under `O=C1OC(c2ccc(Cl)cc2)=N/C1=C\c1cccnc1` stands -10.4% (inactive).

`CC(=O)c1ccc2c(c1)c1ccccc1n2CC(C)C`: the inhibition was 23.7% (inactive). The result for `CCC(=O)NC(=Nc1nc2ccccc2s1)NC(=O)CC` reads 35.9% (active); that for `COc1cccc(NC(=O)Cc2ccc(C)cc2)c1`, 2.33% (inactive). Consider `Cc1ccc(C(=O)N/C(=C/C=C/c2ccccc2)C(=O)NCc2ccco2)cc1`, for which the inhibition was -1.68% (inactive).

`COc1ccc(/C(O)=C2\C(=O)C(=O)N(Cc3ccco3)C2c2ccc(OC)cc2OC)cc1` (configuration not stated): the inhibition is -3.5% (inactive). On to `O=C(NCCc1ccccn1)c1ccc(COc2ccccc2)o1`, for which the inhibition was -1.77% (inactive).

For `CC1(C)CC(=O)C(C=NCCN2CCN(C(=S)Nc3cccc(Cl)c3)CC2)=C(O)C1`, the inhibition is 1.4% (inactive). Under `N#Cc1nc(-c2ccc(OCc3ccccc3)cc2)oc1NCCCN1CCOCC1` stands 14.1% (inactive); under `Cc1ccc(C(=O)NNC(=O)OC(C)(C)C)c(Cl)c1`, -3.45% (inactive). On to `O=C(Cc1ccc(S(=O)(=O)N2CCOCC2)s1)NCCC(c1ccccc1)c1ccccc1`, for which the inhibition was 22.9% (inactive). Consider `Cc1ccc(S(=O)(=O)Nc2nc3ccccc3nc2N2CCc3ccccc3C2)cc1`, for which the inhibition was 19.2% (inactive). Under `CCOC(=O)Cc1csc(NC(=O)C(C)(C)C)n1` stands 50.5% (active); under `Cc1nn(C)c(Oc2ccccc2)c1[N+](=O)[O-]`, 5.76% (inactive); under `COc1ccc(OC)c(Nc2nc(-c3ccc(O)c(O)c3)cs2)c1`, 34.6% (active).

As for `COc1cccc2c1OCC(C(=O)NCc1ccc(Cl)cc1Cl)=C2`, the inhibition is 9.54% (inactive). For the molecule `CCOC(=O)/C(=C\c1ccc([N+](=O)[O-])cc1)C(=O)c1cc(C(C)=O)c(Nc2ccccc2)s1`, the inhibition is 92% (active). With `CC(c1ccco1)N(C(=O)Nc1ccccc1)C1CCCCC1` (configuration not stated), the inhibition was 34.8% (active). Under `CCCSc1nsc(N)n1` stands 3.53% (inactive). The result for `COc1ccc(C(=S)Nc2ccccc2)cc1` reads -2.5% (inactive); that for `Cc1cccc(CSc2nnc(NC(=O)CSc3nnc(C)s3)s2)c1`, 22.5% (inactive); that for `CC(C)(C)c1cc2cccnc2n1Cc1ccccc1`, 7.46% (inactive). Under `O=C(Cn1cnc2c(cnn2-c2ccccc2)c1=O)NCc1ccccc1` stands 2.17% (inactive); under `O=C(/C=C/c1ccco1)Nc1cccc(-c2nc3ccccc3[nH]2)c1`, 14.9% (inactive). As for `Cc1cc(C)n(C(=O)c2ccc(C)c(S(=O)(=O)N3CCOCC3)c2)n1`, the inhibition was 11.4% (inactive). The result for `CCCCC(CCC(=O)Nc1ccc(C(=O)OCC)cc1)C(=O)O` (configuration not stated) reads -4.81% (inactive). The result for `Cc1cc(C)nc(NC(=O)C(C)N2C(=O)c3ccccc3C2=O)n1` (configuration not stated) reads -0.16% (inactive); that for `Cn1nnnc1SCC(=O)Nc1ccccc1C(=O)NC1CC1`, 2.02% (inactive); that for `Cc1nc(SCC(=O)Nc2cc(C)on2)c2c(C)c(C)sc2n1`, -1.7% (inactive). The result for `O=C1CSC(c2ccccc2)N1c1nc(-c2ccc(Cl)cc2Cl)cs1` (configuration not stated) reads 5.96% (inactive); that for `COc1ccc2c(c1)OC(O)(C(F)(F)C(F)F)CC2=O` (configuration not stated), 34.1% (active). For `CCOc1cc(-c2cc(-c3ccc(OC)cc3)nc(N)c2C#N)ccc1O`, the inhibition was -2.55% (inactive). The result for `Cn1c2ccccc2n2c(=O)c(=O)n(CC(=O)c3ccc(F)cc3)nc12` reads 3.79% (inactive).

Take `COc1ccc(Nc2nc(-c3ccccc3)cs2)cc1`: the inhibition is 6.6% (inactive). As for `CCC(=O)c1c[nH]c(C(=O)NCC2CCCO2)c1` (configuration not stated), the inhibition is -1.27% (inactive).

`COc1cc(-c2nn3c(-c4cccc(C)c4)nnc3s2)cc(OC)c1OC`: the inhibition is 26.7% (inactive). The result for `O=C(Nc1ncccn1)c1cccs1` reads 5.69% (inactive); that for `CC1CCN(c2nc3c(c(=O)[nH]c(=O)n3C)n2CCCc2ccccc2)CC1`, 30.6% (active); that for `O=C(CCn1c(=S)[nH]c2ccccc2c1=O)NCCCN1CCCC1=O`, 18.7% (inactive). Turning to `CCOC(=O)c1c(NC(=S)NC(=O)c2ccco2)sc2c1CCCC2`, the inhibition is 3.33% (inactive). On to `CCNCc1cc2cc(C)ccc2[nH]c1=O`, for which the inhibition is -2.22% (inactive). Under `CCOc1cc(CNCCN(C)C)c(Cl)cc1OCC(=O)NCCc1ccccc1` stands 7.63% (inactive); under `CCC(c1nnnn1C1CCCC1)N1CCN(C(=O)c2ccco2)CC1` (configuration not stated), 12.4% (inactive).

For the molecule `COc1ccc(N2CCN(C(c3cc4ccc(C)cc4[nH]c3=O)c3nnnn3C3CCCC3)CC2)cc1` (configuration not stated), the inhibition was -0.59% (inactive).

For the molecule `COc1ccc2c(c1)CCc1c(C(=O)N3CCc4ccccc4C3)noc1-2`, the inhibition is 44.9% (active). As for `O=C(CSc1nc(-c2ccco2)cc(C(F)(F)F)n1)NCc1cccs1`, the inhibition is 8.94% (inactive). Consider `CCOC(=O)CSC1=C(C#N)C(c2ccco2)C(C(=O)OCc2ccccc2)=C(C)N1` (configuration not stated), for which the inhibition is 24.9% (inactive). The result for `Cc1ccnc(N2CCN(C(=O)CSc3nc4ccccc4nc3N3CCCCC3)CC2)c1` reads 42.9% (active); that for `O=C1CN(c2nc(-c3ccccc3)c3cc(Br)ccc3n2)c2ccccc2N1`, 6.52% (inactive); that for `Cc1c(Br)c([N+](=O)[O-])nn1C(C)C(=O)Nc1nccs1` (configuration not stated), 23.8% (inactive). `O=C(Cc1cccs1)N1CCCC(c2nc(-c3ccc(S(=O)(=O)N4CCCC4)cc3)no2)C1` (configuration not stated): the inhibition is 2.8% (inactive). Take `Clc1ccccc1SCc1nc2ccccc2[nH]1`: the inhibition is 9.02% (inactive). The result for `COc1ccc(C2CC(c3ccc(C)cc3)Nc3ncnn32)cc1` (configuration not stated) reads 0.32% (inactive); that for `COc1ccc(-c2cc(C(F)(F)F)nc(S(C)(=O)=O)n2)cc1OC`, 87.3% (active); that for `O=C(OCN1C(=O)c2ccccc2C1=O)/C(=C\c1ccco1)NC(=O)c1ccccc1`, -11.4% (inactive). Under `CC(C)c1ccc(NS(=O)(=O)c2cn(C)c(=O)n(C)c2=O)cc1` stands 94.4% (active); under `Cc1cc(C)c(S(=O)(=O)NCC2CCC(C(=O)NCc3ccc4c(c3)OCO4)CC2)c(C)c1` (configuration not stated), 15.2% (inactive). Take `COc1ccc(-c2ccc(Nc3ccc(S(=O)(=O)N4CCCC4)cc3)nn2)cc1OC`: the inhibition is -1.56% (inactive). The result for `CCOC(=O)CSc1nnc(-c2ccncc2)o1` reads 2.24% (inactive); that for `O=C(O)CSCNC(=O)CC12CC3CC(CC(C3)C1)C2`, 0.28% (inactive); that for `N#CC1=C(N)N(c2ccc(F)cc2)C(=O)C1`, 1.63% (inactive). Regarding `Cc1cccc2cc(CN(Cc3cccs3)C(c3nnnn3C3CCCC3)C(C)C)c(=O)[nH]c12` (configuration not stated), the inhibition is 23% (inactive). In the case of `CCN(CC)CC(=O)c1c[nH]c2ccc(OC)cc12`, the inhibition was 15.9% (inactive). The result for `O=C(CCC(=O)OCc1cccc(C(=O)Oc2ccccc2)c1)Nc1cccc2ccccc12` reads 0.79% (inactive); that for `COc1cc(OC)cc(C(=O)NC2CCN(C(=O)N3c4ccccc4Sc4ccccc43)CC2)c1`, 4.32% (inactive); that for `O=C(c1cc(-c2cccc(O)c2)on1)N1CCc2ccccc2C1`, 41% (active).

For the molecule `Cc1ccc(-c2nc3c(cnn3-c3ccccc3)c(=O)o2)cc1`, the inhibition is 15.6% (inactive). On to `CCCCNC(=S)NNC(=O)c1cc(C)on1`, for which the inhibition is 6.93% (inactive).

Turning to `FC(F)(F)c1cc(-c2ccco2)nc(N2CCOCC2)n1`, the inhibition is 16.9% (inactive).

Consider `CCS(=O)(=O)n1nc(-c2ccc(OC)cc2)nc1SC`, for which the inhibition was 9.73% (inactive). Consider `CCOC(=O)N1CCN(C(=O)Cc2ccc(-n3c(=S)[nH]c4ccccc4c3=O)cc2)CC1`, for which the inhibition is -2.12% (inactive). The result for `O=C(CCCCn1c(=O)[nH]c2ccccc2c1=O)NCc1ccc2c(c1)OCO2` reads 1% (inactive); that for `O=C(NCc1cccnc1)c1ccc(CS(=O)(=O)c2ccc(Br)cc2)o1`, -2.42% (inactive); that for `O=C(NCc1ccco1)c1cc2sccc2n1Cc1ccc(F)cc1`, 27.8% (inactive). The result for `COc1cc(/C=N\NC(=O)C2C(=O)NCC2c2ccccc2)cc(OC)c1O` (configuration not stated) reads -0.14% (inactive); that for `O=C(NCCCN1CCCCCC1)C1CC(=O)N(C2CCCC2)C1` (configuration not stated), 39.6% (active). The result for `c1ccc(C2CCC(N3CCC(N4CCCCC4)CC3)CC2)cc1` (configuration not stated) reads 1.52% (inactive); that for `NC(=O)c1c(NC(=O)CSc2nnc(-c3ccco3)n2N)sc2c1CCCC2`, -1.04% (inactive).

As to `CN1C2CCC1/C(=C\c1ccccc1Cl)C(=O)/C2=C\c1ccccc1Cl`, the inhibition is 25.3% (inactive). The result for `O=C1CC(c2ccccc2)C(=O)N1c1cccc(O)c1` (configuration not stated) reads 47.5% (active).

In the case of `CCOC(=O)C1=C(CN2CCc3ccccc32)NC(=O)NC1c1ccc(Cl)cc1` (configuration not stated), the inhibition is 40.8% (active). In the case of `O=C(Nc1ccc(Cl)cn1)Nc1cccs1`, the inhibition is 19.8% (inactive). Take `CCN(Cc1cc2cc(C)ccc2[nH]c1=O)S(=O)(=O)c1ccccc1`: the inhibition is 32.2% (active). Under `O=C(CN1CCN(S(=O)(=O)c2ccc3ccccc3c2)CC1)NC(=O)NC1CCCCC1` stands 19.7% (inactive); under `COc1ccccc1C1C2=C(COC2=O)Nc2cc3c(cc21)OCO3` (configuration not stated), 6.27% (inactive). Regarding `Cc1[nH]n(-c2cccc(Cl)c2)c(=O)c1-c1ccc(Cl)cc1`, the inhibition is 55.6% (active).

The values above are taken from PubChem BioAssay AID738 (SRMLSC, 2007).
